Bioassay records (PubChem)
MOR-DOR ag: agonists of OPRM1-OPRD1 heterodimerization, primary screen, cell-based, luminescence. activation, % at 9.3 µM. cells. hit rate 0.3% among 340,000
HTR5A ag: HTR5A agonists in luminescence cell assay, primary screen, counter-screen for OPRM1-OPRD1 heterodimer agonist project, full-deck HTS | 5-hydroxytryptamine receptor 5A (Homo sapiens), P47898 | cell-based | activation, % at 9.3 µM | hit rate 0.61% among 340,000 | AID 504692, 2011; in the data active = activation mostly above about 9.5%, no sharp cut-off; inactive = mostly below about 7.6%
Target sequence (P47898 whole entry, looked up): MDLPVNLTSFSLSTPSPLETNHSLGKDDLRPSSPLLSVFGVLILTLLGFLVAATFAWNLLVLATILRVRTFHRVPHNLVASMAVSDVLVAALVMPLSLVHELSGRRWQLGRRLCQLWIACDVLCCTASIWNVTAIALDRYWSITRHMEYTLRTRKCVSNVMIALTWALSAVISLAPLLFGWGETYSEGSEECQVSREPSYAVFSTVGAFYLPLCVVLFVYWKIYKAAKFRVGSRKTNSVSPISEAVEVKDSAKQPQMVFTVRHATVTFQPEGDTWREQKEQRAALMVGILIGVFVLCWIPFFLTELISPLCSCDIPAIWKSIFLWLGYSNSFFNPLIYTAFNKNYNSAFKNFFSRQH
HTR5A inv ctr: HTR5A inverse agonists in luminescence cell assay, primary screen, counter-screen for OPRM1-OPRD1 heterodimer inverse agonist project, full-deck HTS. hit rate 0.083% among 340,000. HTR5A cell line, inverse agonism. AID 504634, 2011. inhibition, % at 9.3 µM. 5-hydroxytryptamine receptor 5A (Homo sapiens), P47898; in the data active = inhibition mostly above about 23%, no sharp cut-off; inactive = mostly below about 18%
OPRM1-OPRD1 inv: inverse agonists of MOR-DOR heterodimerization, primary screen, cell-based, luminescence | Mu-type opioid receptor (Homo sapiens) + Delta-type opioid receptor (Homo sapiens), … | cell-based MOR-DOR heterodimer luminescence, inverse agonism | inhibition, % at 9.3 µM | hit rate 0.21% among 340,000; in the data active = inhibition above about 22%, passing the limit was not always enough
MOR-DOR ag conf: agonists of MOR-DOR heterodimerization, confirmation, cell-based, luminescence | AID 504904, 2011 | activation, % at 9.3 µM | cells, luminescence complementation | shares compounds with MOR-DOR ag | hit rate 45% among 830
HTR5A ag counter: HTR5A agonists in cells, counter-screen for OPRM1-OPRD1 heterodimer agonist project, cell-based, luminescence; shares compounds with MOR-DOR ag; HTR5A agonist counterscreen; activation, % at 9.3 µM; hit rate 8% among 830; in the data active = activation above about 17%
Each line names hits and unclear results; the compound was inactive in the other large screens (follow-up assays come after a bar, where shown). Only some compounds are listed: those with a hit (about 1.1% of all), similar ones and a draw of the others. Cut-off read from the data, not from the text of the source, unless noted: active = activation above about 18%; inactive = the rest.

COc1ccc(C2=NOC(C(=O)NC(C)(C)C)C2)cc1 (configuration not stated)	none
Cc1ccc(-c2csc3ncnc(Nc4ccc(N5CCOCC5)cc4)c23)cc1	none
CC(C)CNS(=O)(=O)c1cc(C(=O)N2CCOCC2)c(Cl)cc1Cl	HTR5A ag 10
CCN(Cc1ccccc1)S(=O)(=O)c1ccc(C(=O)N(CCCN(C)C)c2nc3c(F)cccc3s2)cc1	MOR-DOR ag 144.2 | MOR-DOR ag conf 26.4 | HTR5A ag counter inactive
Cc1ccnc(NC(=O)c2ccccc2[N+](=O)[O-])c1	none
COc1ccc(/C=C/C(=O)NC(=S)NCCc2ccc(OC)c(OC)c2)cc1	MOR-DOR ag 30 | MOR-DOR ag conf 55 | HTR5A ag counter inactive
CCOc1ccc(NC(=O)NCCN2CCN(c3cccc(C)c3C)CC2)cc1	HTR5A ag 11.0
O=c1c2ccccc2nc2n1CCc1c-2[nH]c2ccccc12	none
Nc1nc(Cl)cc(N2CCC(c3cc(-c4ccc(Cl)cc4)n[nH]3)CC2)n1	HTR5A ag 14
Cn1c(NC(=O)c2cccc(Cn3cc(Cl)cn3)c2)nc2ccccc21	none
Cc1cnc2c(c1)C(=O)c1ccccc1-2	none
COC(=O)C1=C(C)N(CCCC(=O)O)C(=O)NC1c1ccccc1OS(=O)(=O)c1ccc([N+](=O)[O-])cc1 (configuration not stated)	MOR-DOR ag 51 | MOR-DOR ag conf 46 | HTR5A ag counter inactive
COc1ccc(C(CNC(=O)Cc2ccc(-c3ccccc3)cc2)N(C)C)cc1 (configuration not stated)	MOR-DOR ag 320.2 | MOR-DOR ag conf inactive | HTR5A ag counter inactive
COCCn1c(SCC(=O)c2cc(C)n(C)c2C)nc2ccccc2c1=O	none
O=C(Nc1ccc(N2CCN(C(=O)c3cccs3)CC2)cc1)c1cccc(F)c1	none
NC(=O)c1ccccc1OCC(=O)c1ccc(Cl)cc1	none
CCCc1nc2c(=O)n(C)c(=O)nc-2n(C)n1	MOR-DOR ag 28, HTR5A ag 9.4 | MOR-DOR ag conf 337 | HTR5A ag counter inactive
CCOc1ccc(N2C(=O)CC(NCCc3ccncc3)C2=O)cc1 (configuration not stated)	none
COc1cc(OC)cc(C(=O)OCC(=O)c2ccc(S(=O)(=O)N3CCCCC3)cc2)c1	none
CCOC(=O)C1=C(C)N(CCCC(=O)O)C(=O)NC1c1ccccc1OS(=O)(=O)c1ccccc1[N+](=O)[O-] (configuration not stated)	MOR-DOR ag 56 | MOR-DOR ag conf inactive | HTR5A ag counter inactive
NC(=O)CN1CCN(c2cccc(Cl)c2)CC1	HTR5A ag 13.6
CCc1ccc(N2CC(C(=O)NC3CC3)CC2=O)cc1 (configuration not stated)	none
CCn1c(/C=C/c2cc[n+](C)cc2)nc2ccccc21	none
CCOC(=O)C1(CC2CCCCO2)CCN(Cc2ccc(OC)cc2F)CC1 (configuration not stated)	MOR-DOR ag 48 | MOR-DOR ag conf 59 | HTR5A ag counter inactive
Cc1cccc(NC(=S)NCC(c2ccccc2)N(C)C)c1 (configuration not stated)	MOR-DOR ag 348 | MOR-DOR ag conf inactive | HTR5A ag counter inactive
FC(F)(F)c1cnc(Nc2ccc(N3CCOCC3)cc2)c(Cl)c1	MOR-DOR ag 28 | MOR-DOR ag conf inactive | HTR5A ag counter inactive
COc1ccc(C(CNC(=O)c2ccc3c(c2)OCCO3)N(C)C)cc1 (configuration not stated)	MOR-DOR ag 131.9 | MOR-DOR ag conf 147.8 | HTR5A ag counter inactive
COc1ccc(-c2cn(-c3ccc(C)c(C)c3)c(=S)[nH]2)cc1OC	none
c1cncc(CNc2cccc(-c3nc4ccccc4[nH]3)c2)c1	none
Cn1nc(-c2ccccn2)nc2c(=O)n(C)c(=O)nc1-2	MOR-DOR ag 41 | MOR-DOR ag conf 28 | HTR5A ag counter inactive
Cc1c2c(nc3ccccc13)OCC2	none
COc1ccc(C(=O)Nc2cccc3cccnc23)cc1OC	none
COC(=O)c1ccccc1NC(=O)c1ccc(Cn2cc(Cl)cn2)o1	MOR-DOR ag 19 | MOR-DOR ag conf inactive | HTR5A ag counter inactive
COc1ccc(C2C(C#N)=C(N)N(c3sc4c(c3C#N)CCCC4)C3=C2C(=O)CC(C)(C)C3)cc1 (configuration not stated)	MOR-DOR ag 87.8 | MOR-DOR ag conf 211.0 | HTR5A ag counter inactive
COc1ccccc1N(C)S(=O)(=O)c1ccc(C(=O)NC2CCCCC2)cc1	none
CCN(CC)C(=O)Cn1cc(SCC(=O)Nc2cc(C)on2)c2ccccc21	none
C=C(C)COc1ccc(-c2n[nH]c(C)c2-c2ccc(OC)cc2)c(O)c1	MOR-DOR ag 29.6 | MOR-DOR ag conf inactive | HTR5A ag counter inactive
COc1ccc(C2Nc3ccccc3C(=O)N2Cc2ccco2)cc1COc1ccc(F)cc1 (configuration not stated)	MOR-DOR ag 38 | MOR-DOR ag conf 26 | HTR5A ag counter inactive
CCCCn1c(CCC(=O)O)nc2cc(S(=O)(=O)N3CCCC3)ccc21	HTR5A ag 8.3
Cc1ccc2c(c1)N(CCC(=O)NCC1COc3ccccc3O1)C(=O)CO2 (configuration not stated)	none
CN(C)CCCN(C(=O)c1ccc(S(=O)(=O)N2CCc3ccccc3C2)cc1)c1nc2c(F)cc(F)cc2s1	MOR-DOR ag 341.2 | MOR-DOR ag conf 395.9 | HTR5A ag counter inactive
O=C(CSc1nnc(-c2ccccc2O)o1)N1CCOCC1	none
